High-throughput results deposited in PubChem BioAssay by several laboratories.
GC-B act = GC-B (human) receptor activation | HEK293-GC-B cells, CNP EC30, cGMP TR-FRET; 0% at EC30 CNP, 100% saturating CNP | activation, % at 10 µM | actives 0.11% (n = 370,000);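 active means activation at 10 µM reaching about 35% in either raw or pattern-adjusted values, limit read from the data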
ADAM17 inh = ADAM17 inhibition, QFRET primary screen; P78536; recombinant ADAM17, EDANS/DABCYL FRET peptide cleavage; inhibition, % at 6.95 µM; actives 0.83% (n = 370,000);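 active means inhibition above the mean of compounds lying between control limits plus 3 SD, set per campaign, cut at about 8.5% in these data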;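 further: 0% = DMSO-only wells as the low control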
ADAM10 inh = inhibits human ADAM10. O14672. recombinant ADAM10, EDANS/DABCYL FRET peptide cleavage, 3 h. AID 720582. inhibition, % at 7 µM. actives 0.62% (n = 370,000);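 active means inhibition above a per-campaign cutoff equal to the mean of compounds falling between control-based bounds plus 3 SD, cut at about 20% in these data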;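 further: 0% = DMSO wells while the 100% control is not disclosed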
GC-A act = GC-A (human) enzyme activation; HEK293 GC-A cells, cGMP TR-FRET, EC30 ANP; 0% at EC30 ANP, 100% saturating ANP; activation, % at 10 µM; actives 0.14% (n = 370,000); in the data active means activation above about 40%
FAS TE block = inhibitors of human fatty acid synthase thioesterase domain; recombinant FAS-TE, OMFH fluorogenic substrate, fluorescence endpoint; inhibition, % at 15 µM; actives 0.67% (n = 360,000);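 active means compounds whose normalised, plate-corrected inhibition of enzyme fluorescence in the single-dose primary screen is 50% or more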;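 further: 0% = DMSO with enzyme and 100% = substrate without enzyme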
ADAM10 counter = ADAM10 inhibition, counter-screen for ADAM17 exosite hits; shares compounds with ADAM17 inh; recombinant ADAM10, EDANS/DABCYL FRET peptide cleavage, 3 h; inhibition, % at 6.95 µM; actives 47% (n = 2,900); AID 743256;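 active means mean inhibition over the triplicate runs exceeds the activity threshold set in the earlier primary screen, cut at about 20% in these data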;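 further: 0% = DMSO wells and 100% = marimastat wells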
ADAM17 confirm = confirmation of inhibitors of human ADAM17; recombinant ADAM17, EDANS/DABCYL QFRET peptide cleavage; shares compounds with ADAM17 inh; AID 743257; actives 65% (n = 2,900); inhibition, % at 6.95 µM;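 active means mean inhibition across replicates above the hit cutoff set in the primary screen, cut at about 8.5% in these data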;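 further: 0% = DMSO wells and 100% = marimastat wells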
An asterisk follows results filed as active; · = no result shown. The list is not random: actives were taken first. Their share in the collection is about 2%.

SMILES | GC-B act | ADAM17 inh | ADAM10 inh | GC-A act | FAS TE block | ADAM10 counter | ADAM17 confirm
COc1ccc(N2CCN(C(=O)CCNC(=O)c3ccc(C(C)(C)C)cc3)CC2)cc1 | -2 | 0 | 1 | -4 | -4 | · | ·
CC1=C(C(=O)OCc2ccccc2)C(/C=C/c2ccccc2)NC(=S)N1 (centres undefined) | -4 | 12* | 18 | 39 | 18 | 30* | 15*
COc1cccc(NC(=O)c2csc3c2CCCC3)c1 | -2 | 13* | 10 | -2 | 13 | 10 | 9
C=CC[C@@H](CC(=O)N[C@@H](CO)Cc1ccccc1)C(=O)N[C@H](COC(=O)[C@@H](CC=C)Cc1ccc(F)cc1)Cc1ccccc1 | 3 | -5 | -4 | -3 | 0 | · | ·
C=CC[C@@H](CC(=O)N[C@H](CO)Cc1ccccc1)C(=O)N[C@H](COC(=O)[C@@H](CC=C)Cc1ccc(F)cc1)Cc1c[nH]c2ccccc12 | -3 | 11* | 24* | -8 | 34 | 44* | 22*
Fc1ccc(F)c(Cn2ccc3ccc(-c4ccc5ccn(Cc6cc(F)ccc6F)c5c4)cc32)c1 | -5 | -5 | -10 | 0 | · | · | ·
Cc1[nH]n(-c2ncc(-c3ccccc3)s2)c(=O)c1C(c1ccc(Br)cc1)C(C#N)C#N (centres undefined) | -5 | 8.7* | 15 | 3 | 4 | 14 | 12*
Cc1[nH]c2ccccc2c1/C=N/Nc1ccc([N+](=O)[O-])cc1 | -11 | 10* | 20 | -11 | 11 | 10 | 6
COc1cccc(C2c3c(-c4ccccc4O)n[nH]c3C(=O)N2Cc2ccco2)c1 (centres undefined) | -14 | 5 | 16 | -25 | -67 | · | ·
CN(C)CCNC(=O)c1ccc2c(=O)n(Cc3ccc(Cl)cc3)c(=S)[nH]c2c1 | -2 | 9.1* | 16 | -2 | 8 | -9 | 2
O=C(CN1CCc2onc(-c3ccc(-n4cc(-c5ccccc5)nn4)cc3)c2C1=O)N1CCOCC1 | -5 | -3 | -2 | 3 | · | · | ·
C=CCC[C@H](Cc1ccc(F)cc1)C(=O)OC[C@@H](Cc1c[nH]c2ccccc12)NC(=O)[C@@H](CC=C)CC(=O)N[C@H](CO)Cc1ccccc1 | -4 | 5 | 7 | -8 | 9 | · | ·
CCOC(=O)c1cc2c(c(-c3cccc(C#Cc4ccc(OC)c(OC)c4)c3)n1)[C@@H](CCO)N(S(=O)C(C)(C)C)C2 (some centres undefined) | 0 | 8.8* | 16 | 18 | -8 | 12 | 10*
COC(=O)[C@]12C[C@H](CC(=O)NCc3ccc(OC)c(OC)c3)C(=O)N(Cc3ccco3)C1=C[C@H](COCc1ccccc1)O[C@@H]2C | 5 | -3 | -6 | 3 | · | · | ·
O=C(Oc1ccc(Br)cc1C(=O)/C=C/c1ccccc1F)c1ccco1 | -11 | 11* | 20 | -19 | 16 | 11 | 5
CC1=C([N+](=O)[O-])C(c2ccccc2)C2=C(N1)c1ccccc1C2=O (centres undefined) | -3 | 1 | 5 | -9 | 20 | · | ·
CC[C@H](CCCc1ccccc1OC)CCS(=O)(=O)N(C)C | 0 | -1 | -11 | 3 | · | · | ·
COc1cc(OC)c2c(=O)c3c(C(=O)O)c(O)ccc3oc2c1 | 1 | -9 | -34 | 3 | · | · | ·
CCN1C(=O)c2cccc3c(NC(=O)c4ccc5c(c4)OCCO5)ccc1c23 | 5 | 9.5* | 8 | 4 | -9 | -9 | 0
O=C(c1ccoc1)N1CCC2(CC1)Oc1ccc(F)cc1C(=O)C21CC(c2ccccc2)=NO1 (centres undefined) | 4 | 1 | 4 | -7 | 14 | · | ·
COC(=O)[C@]12C[C@H](CC(=O)NCc3ccccc3)C(=O)N(CCc3ccc(OC)c(OC)c3)C1=C[C@H](COCc1ccccc1)O[C@@H]2C | -4 | -2 | -1 | 1 | · | · | ·
Clc1ccc(-n2c(SCc3cccc4ccccc34)nnc2-c2ccccn2)cc1 | -22 | 11* | 10 | -16 | · | 27* | 14*
O=C(NCc1cccs1)c1cc(-c2ccccc2)nn1CC1CC(c2cccc([N+](=O)[O-])c2)=NO1 (centres undefined) | -2 | 11* | 16 | -3 | 19 | 27* | 13*
Cc1cc(Cl)ccc1OCC(=O)N1CCCN(C(=O)COc2ccc(Cl)cc2C)CC1 | -5 | 9.5* | 14 | -11 | 43 | 26* | 14*
COc1ccc(C2CC(O)(c3ccccc3)Oc3cc(OC)c(OC)c(OC)c32)cc1 (centres undefined) | -4 | 6 | 13 | -2 | 35 | · | ·
SMILES | GC-B act | ADAM17 inh | ADAM10 inh | GC-A act | FAS TE block | ADAM10 counter | ADAM17 confirm
C[C@@H]1ON(C)[C@H]2C[C@H]3c4[nH]c5c(-c6ccc(F)cc6)cccc5c4CCN3C(=O)[C@@H]12 | -7 | -10 | -33 | -10 | · | · | ·
CC(Sc1nc2cc(Cl)ccc2s1)C(=O)Nc1cccc(S(=O)(=O)N2CCOCC2)c1 (centres undefined) | -8 | 9.5* | 15 | 0 | 37 | 24* | 15*
CN(C(=O)CCN1CCCO1)C1CCCN(Cc2ccccc2F)C1 (centres undefined) | 2 | 9.0* | -2 | -1 | -4 | 15 | 7
COc1c(S(=O)(=O)N2CCN(c3ccc(F)cc3)CC2)ccc(Cl)c1Cl | -7 | 9.7* | 16 | -14 | 29 | 22* | 14*
C(/C=C\c1ccco1)=NN1CCN(Cc2cccc3ccccc23)CC1 | -12 | 3 | 6 | -4 | · | · | ·
Cc1ccc(C2=NN(S(=O)(=O)c3ccccc3)C(c3ccccc3O)C2)cc1 (centres undefined) | -5 | 8.9* | 19 | -5 | 14 | 42* | 23*
C[C@@H]1CCCCO[C@H](CN(C)C(=O)NC2CCCCC2)[C@@H](C)CN([C@H](C)CO)C(=O)c2cc(NC(=O)c3ccccc3)ccc2O1 | 1 | -1 | -9 | 1 | -3 | · | ·
CN(Cc1ccccc1)C(=O)OCc1cn(Cc2ccc(Cl)cc2)nn1 | 4 | -1 | 2 | 1 | · | · | ·
COc1cccc(NC(=O)CN(C)C(=O)CC2Sc3ccccc3NC2=O)c1 (centres undefined) | -4 | -1 | -7 | -2 | -8 | · | ·
Cc1ccc(C2CCC3(CCC(=O)N3CCOC(=O)Nc3ccc(Br)cc3)CC2)cc1 (centres undefined) | 6 | 0 | 1 | 2 | · | · | ·
CCOC(=O)c1ccc(-n2c(O)c(/C=N/NC(=O)C3COc4ccccc4O3)c3ccccc3c2=O)cc1 (centres undefined) | -4 | 10* | 5 | -2 | 11 | -31 | 5
COC(=O)C[C@H]1CC[C@@H]2[C@H](COc3ccc(NS(C)(=O)=O)cc3C(=O)N2C)O1 | -1 | -5 | -2 | 3 | · | · | ·
CCc1ccc(CCNC(=O)OCCCN2CCC3(CCC(c4ccccc4)CC3)C2=O)cc1 (centres undefined) | 0 | 9.4* | 12 | -3 | · | 36* | 15*
COc1ccc(CCN(Cc2cccs2)S(=O)(=O)c2ccc(F)cc2)cc1OC | -2 | 15* | 19 | 3 | · | 10 | 7
